Laboratory results: PubChem BioAssay (NCI)
This is part of a sample that, as a whole, favours compounds with a hit. Of some 79,000 tested, about 15% had one in any assay. Cut-off read from the data, not from the text of the source: active = growth inhibition above about 70%; inactive = the rest.

Legend:
[1] = NCI Yeast Anticancer Drug Screen. Data for the rad50 strain (AID 155);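 note: 0% = growth of vehicle-only cultures of the same strain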; conditions: S. cerevisiae rad50 strain growth inhibition; at 50.0 µM; hits give high values
Outline: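 Readout: growth inhibition relative to vehicle-treated cultures. Compound exposure was carried out in a genetically defined yeast strain deficient in DNA damage repair.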

[2] = NCI Yeast Anticancer Drug Screen. Data for the mec2-1 strain (AID 157); conditions: S. cerevisiae mec2-1 strain, at 50.0 µM, hits give high values
Outline: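 Yeast mec2-1 mutant treated with compound. Readout: growth inhibition vs vehicle controls.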

[3] = NCI Yeast Anticancer Drug Screen. Data for the sgs1 mgt1 strain (AID 161);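 note: 0% = growth of cultures given vehicle only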; conditions: S. cerevisiae sgs1 mgt1 strain, at 50.0 µM, hits give high values
Outline: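 Mutant yeast exposed to compound; growth scored against vehicle-only wells.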

[4] = NCI Yeast Anticancer Drug Screen. Data for the cln2 rad14 strain (AID 165);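 note: 0% = growth equal to vehicle treated cultures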; conditions: S. cerevisiae cln2 rad14 strain, at 50.0 µM, hits give high values
Outline: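 cln2 rad14 yeast strain; compound exposure; growth inhibition read vs vehicle controls.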

[5] = NCI Yeast Anticancer Drug Screen. Data for the mlh1 rad18 strain (AID 175); conditions: S. cerevisiae mlh1 rad18 strain growth inhibition; at 50.0 µM; hits give high values
Outline: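 Yeast w/ defined DNA-repair lesions; compound exposure; growth vs vehicle controls → % inhibition.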

[6] = NCI Yeast Anticancer Drug Screen. Data for the bub3 strain (AID 167); conditions: S. cerevisiae bub3 mutant strain, at 50.0 µM, hits give high values
Outline: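 Readout: yeast growth inhibition, expressed relative to vehicle-only wells. The test organism is a mutant strain from a panel with lesions in DNA repair or checkpoint genes.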

Measured: growth inhibition

Cc1ccc(C(O)(c2ccc(C)cc2)c2ccccn2)cc1
inactive: [1] -6.65% | [2] 16.9% | [3] -7% | [4] -13.8% | [5] -35%

CC(=O)CC(C)=O.CC(=O)CC(C)=O.CC(=O)CC(C)=O.[Tb]
inactive: [1] -0.8% | [2] -7.7% | [3] -3.95% | [4] 26.8% | [5] -19.8%

CC[C@H]1CN2CCc3cc(OC)c(OC)cc3[C@@H]2C[C@@H]1C[C@H]1NCCc2c1[nH]c1ccc(O)cc21
inactive: [1] -16.8% | [2] 17.3% | [3] -19.9% | [4] -8.65% | [5] 7.7%

COc1ccc(CC(C)NO)cc1 (stereo not given)
inactive: [1] -16.2% | [2] 8.8% | [3] -11.9% | [4] 11.7% | [5] -32.5%

O=C1NC(=O)C(C(=O)C(=O)Nc2cccc(C(F)(F)F)c2)C(=O)N1
inactive: [1] -17.7% | [2] 0.1% | [3] -44.7% | [4] -1.75% | [5] -40.9%

CCCCNC(=O)C(Cl)Cl
inactive: [1] 20.2% | [2] 5.4% | [3] 8.65% | [4] 2.4% | [5] 13.9%

Oc1c(Cl)cc(Cl)cc1C1N(Cc2ccc(N(CCCl)CCCl)cc2Cl)CCCN1Cc1ccc(N(CCCl)CCCl)cc1Cl
inactive: [1] -0.6% | [2] 15.6% | [3] 18.6% | [4] -6% | [5] 18%

CC1CCCCN1CCCN=C(N)N[N+](=O)[O-] (stereo not given)
inactive: [1] 9.2% | [2] -3.35% | [3] 19.2% | [4] 18.1% | [5] -0.8%

C[C@]12CC[C@@H]3C4=CC(=O)CC[C@@H]4CC[C@H]3[C@@H]1CC[C@@H]2O
inactive: [1] -4.3% | [2] -12.1% | [3] 5.2% | [4] -8.45% | [5] -2.75%

O=C(Nc1cc(Cl)c(Cl)cc1Cl)C(=O)C1C(=O)NC(=S)NC1=O
inactive: [1] 0.35% | [2] -8.2% | [3] -9% | [4] 9.75% | [5] -22.4%

OCCN1CCN(c2cccc(Cl)c2)CC1
inactive: [1] -7.5% | [2] -12.7% | [3] -34.6% | [4] -11.1% | [5] -4.8%

COc1ccccc1CCN
inactive: [1] -23.6% | [2] -5.9% | [3] -14.1% | [4] -14.3% | [5] -29.3%

C[CH2][Sn]([CH2]C)([S]c1nc(O)cc(=O)[nH]1)[S]c1nc(O)cc(=O)[nH]1
inactive: [1] 32.5% | [2] 41.9% | [3] -18.1% | [4] 7.9% | [5] 25.1%

O=C(O)C(F)(F)C(F)(Cl)C(F)(F)C(F)(Cl)C(F)(F)Cl (stereo not given) (tested in a mixture with another compound)
inactive: [1] -7.65% | [2] -12.8% | [3] -12.7% | [4] -28.2% | [5] -6.2%

[Cu+2].[NH-]c1ccccc1C(=O)O.[NH-]c1ccccc1C(=O)O
inactive: [1] -34.8% | [2] -21.8% | [3] -13.9% | [4] -87.7% | [5] -52.4%

O=C1OC(=O)C2CC3C(CC12)C1(Cl)C(Cl)=C(Cl)C3(Cl)C1(Cl)Cl (stereo not given)
inactive: [1] -15.5% | [2] -28.2% | [3] -13.1% | [6] -17.4% | [5] 3%

Cc1ccc(C)c(C(C)NC2=NCCO2)c1 (stereo not given)
inactive: [1] -3.95% | [2] -7.95% | [3] -11.7% | [6] -9.9% | [5] 19%

CCN(CC)c1ccc([P+](=O)O)cc1
inactive: [1] 6.45% | [2] -9.45% | [3] -9.4% | [6] -7.4% | [5] -8.4%

COC12CC3(C)C(C4=CC(=O)OC4)CCC3(O)C3CCC4=CC(=O)CCC4(CO1)C32 (stereo not given)
inactive: [1] -1.85% | [2] -10.2% | [3] -11.4% | [6] -16.9% | [5] 6.6%

Nc1nc(N)c(N=Nc2ccc([As](=O)(O)O)c(O)c2)c(N)n1
inactive: [1] -4% | [2] -6.9% | [3] -36% | [6] -43% | [5] -18.1%

O=C1C(=C([O-])c2ccccc2)C(=O)c2ccccc21.O=C1C(=C([O-])c2ccccc2)C(=O)c2ccccc21.[Fe+2]
inactive: [1] 19.4% | [2] 28.9% | [3] 14.6% | [6] 28.1% | [5] 15.8%

O=C(O)C(Cl)Cl
inactive: [1] -1.6% | [2] -29.6% | [3] 4.45% | [6] -1.6% | [5] 9.45%
